From PubChem BioAssay
KCNQ2 inh = inhibitors of rat KCNQ2 potassium channel; CHO-K1 KCNQ2, FluxOR thallium flux, 20 min; stronger effect = lower value; 310,000 compounds, 1.1% hits; O88943; B-score at 10 µM;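 active = fluorescence ratio B-score at most minus 3 library SDs, with starting brightness B-score within 2 library SDs, cut at about -5.5 in these data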
Target sequence (O88943 whole entry, looked up): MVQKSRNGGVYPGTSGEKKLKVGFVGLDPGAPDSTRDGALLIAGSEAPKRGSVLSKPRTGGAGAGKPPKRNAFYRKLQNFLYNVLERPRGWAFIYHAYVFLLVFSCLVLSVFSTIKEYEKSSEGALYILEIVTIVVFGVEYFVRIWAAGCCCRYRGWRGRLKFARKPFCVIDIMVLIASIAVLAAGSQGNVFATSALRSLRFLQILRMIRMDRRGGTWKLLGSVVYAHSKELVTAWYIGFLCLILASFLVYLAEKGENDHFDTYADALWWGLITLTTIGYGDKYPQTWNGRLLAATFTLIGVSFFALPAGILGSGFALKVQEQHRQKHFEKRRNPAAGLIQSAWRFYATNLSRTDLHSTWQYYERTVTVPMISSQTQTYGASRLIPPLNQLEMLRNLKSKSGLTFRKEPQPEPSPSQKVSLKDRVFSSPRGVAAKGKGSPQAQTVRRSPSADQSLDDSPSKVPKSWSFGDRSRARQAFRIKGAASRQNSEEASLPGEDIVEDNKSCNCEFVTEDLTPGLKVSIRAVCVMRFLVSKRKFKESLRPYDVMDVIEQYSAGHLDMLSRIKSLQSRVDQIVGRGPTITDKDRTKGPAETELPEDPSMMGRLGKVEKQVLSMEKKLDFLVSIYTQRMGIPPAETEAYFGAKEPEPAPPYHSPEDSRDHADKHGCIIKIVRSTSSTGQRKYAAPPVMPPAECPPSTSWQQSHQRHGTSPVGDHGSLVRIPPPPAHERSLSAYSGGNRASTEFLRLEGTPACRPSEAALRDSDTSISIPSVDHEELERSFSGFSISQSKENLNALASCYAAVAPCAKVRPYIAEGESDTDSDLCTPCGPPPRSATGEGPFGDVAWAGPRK
KCNQ2 enhance = KCNQ2 (rat) channel potentiation; 310,000 compounds, 0.54% hits; B-score at 10 µM; CHO-K1 KCNQ2, FluxOR thallium flux fluorescence; stronger effect = higher value;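 active = fluorescence ratio B-score at least 3 SD of library B-scores, with initial fluorescence B-score within 3 of them, cut at about 5.3 in these data; same plate scores as AID 2156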;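 note: B-score of peak minus minimum over baseline fluorescence ratio after K+ and Tl+ stimulus; positive B-score means potentiation of KCNQ2 with more thallium influx and brighter signal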
* marks the source's active call; other numbers are inactive results; i = inactive; . = not tested or not shown. Most compounds without a hit are left out; they make up all but 1.6% or so of the library.

SMILES | KCNQ2 inh | KCNQ2 enhance
CCc1ccccc1Nc1cc(C(=O)NCc2ccccn2)c2ccccc2n1 | -5.9* | -5.9
COc1ccc(S(=O)(=O)N(C)c2ccc(C(=O)Nc3ccccc3C(=O)N3CCOCC3)cc2)cc1OC | i | 0.44
O=C(CCCCCN1C(=O)c2ccccc2C1=O)Oc1ccc2c3c(c(=O)oc2c1)CCC3 | i | 1.4
O=C(CSCc1c(F)cccc1Cl)Nc1ccccc1C(=O)N1CCOCC1 | i | 1.2
CN1/C(=C\C(=O)COC(=O)c2ccc(O)c(O)c2)C(C)(C)c2ccccc21 | -6.5* | -6.5
Cc1cccc(N2CCN(C(=O)CCC(=O)N3CC(C)Oc4ccccc43)CC2)c1C (centres undefined) | -5.9* | -5.9
CCOC(=O)c1nn(C23CC4CC(CC(C4)C2)C3)c2c1C(=O)N(c1ccc(C)cc1)C2=O | -6.8* | -6.8
O=C(COC(=O)c1ccc([N+](=O)[O-])o1)Nc1cccc(S(=O)(=O)N2CCCCC2)c1 | i | 0.25
CCOC(=O)C1=C(C)NC(C)=C(C(=O)OC)C1c1cccc(Cl)c1Cl (centres undefined) | -7.5* | -7.5
O=C(CCc1ccc(O)cc1)N/N=C/c1coc2ccccc2c1=O | i | .
CC1CCC(C(C)C)C2=C1C(C#N)(C#N)C(C#N)(C#N)C(c1ccccc1)N2 (centres undefined) | -7.8* | -7.8
N=C1/C(=C/c2cccs2)C(=O)N=C2SN=C(SCc3ccccc3)N12 | i | 3.9
CC(NC1CCCC1)c1ccccc1 (centres undefined) | i | 0.98
COc1cccc(/C=N/NC(=O)c2nc(-c3ccccc3)cc(-c3ccccc3)n2)c1 | -6.9* | -6.9
CC(=O)Nc1ccc(NC(=O)C(OC(=O)c2ccccc2)C(OC(=O)c2ccccc2)C(=O)O)cc1 (centres undefined) | i | 0.53
Cc1ccccc1OCC(=O)Nc1ccccc1-c1ccccc1NC(=O)COc1ccccc1C | -5.6* | -5.6
Cc1ccc(N(C(=O)c2ccccc2Cl)C2=NC(C)CS2)c(C)c1 (centres undefined) | -6* | -6
O=C(Nc1cc2c(oc1=O)CCCC2=O)c1ccc(Cl)cc1 | i | .
Cn1c(=O)c2ncn(CC(=O)N/N=C/c3ccco3)c2n(C)c1=O | i | 0.96
Cc1cccc(OCC(=O)NNC(=O)C2CCN(c3ncnc4sc(C)c(C)c34)CC2)c1 | i | .
CC(C)(C)NC(=S)NC(=O)C12CCC3CC(CC(C3)C1)C2 | -5.7* | -5.7
CC(N)c1ccc(Cl)cc1Cl (centres undefined) | i | 0.01
N#CCCN/N=C(/Cc1nc2ccccc2[nH]1)c1cccc(Cl)c1 | -6* | -6
O=C(NC(Cc1c[nH]c2ccccc12)C(=O)N/N=C/c1cccc2ccccc12)c1cccs1 (centres undefined) | -8.1* | -8.1
CN(C(=O)COC(=O)COc1ccc(Cl)cc1Cl)c1c(N)n(Cc2ccccc2)c(=O)[nH]c1=O | i | 0.57
SMILES | KCNQ2 inh | KCNQ2 enhance
COc1ccc(OC)c(C(c2nnnn2Cc2ccco2)N2CCN(C)CC2)c1 (centres undefined) | i | .
C/C(=C\C(=O)c1ccc(Cl)cc1)Nc1ccc(Br)cc1 | -6* | -6
COc1cccc(C(c2nnnn2CCc2ccccc2)N2CCN(c3ccccc3)CC2)c1OC (centres undefined) | -6.7* | -6.7
Cc1ccc(F)cc1NC(=O)COC(=O)C1CCN(c2ccc(C(F)(F)F)cn2)CC1 | i | 0.12
COc1ccc(SCCCn2c(=O)c3c(ncn3C)n(C)c2=O)cc1 | i | 0.33
Cn1cccc1/C=N/NC(=O)c1sc2ccccc2c1Cl | i | .
O=C(CNC(=O)c1cccc(Br)c1)N/N=C/c1cc(Br)cc(Br)c1O | i | .
Cc1cccc(/C=N/n2c(C3CCCCC3)n[nH]c2=S)c1 | i | .
CC(C)CSC1=NSC2=NC(=O)/C(=C\c3cccs3)C(=N)N12 | i | 7.4*
CCCc1nn2c(=O)cc(COc3ccc(NC(=O)c4ccco4)cc3)nc2s1 | i | 0.2
Cc1cc(C)c2sc(N(CCCN(C)C)C(=O)c3ccc(S(=O)(=O)N4CCc5ccccc5C4)cc3)nc2c1 | i | .
O=C(Cn1nnc(-c2cccc(C(F)(F)F)c2)n1)N1CCCCCC1 | i | 12*
O=c1[nH]c(-c2ccccc2)cs1 | i | 0.01
Cc1ccccc1NC(=O)C1C2CCCCC21 (centres undefined) | i | .
O=C1NC2(CCCCCC2)C(=O)N1Cc1ccccc1Br | i | 0.8
COCCN(C(=O)COC(=O)CCC(=O)c1cccs1)c1c(N)n(Cc2ccccc2)c(=O)[nH]c1=O | i | 1.2
Cc1ccc(NC(=O)c2ccc(S(=O)(=O)NCc3cccnc3)cc2)c(C)c1 | i | .
Cn1cnc2c(NCc3ccco3)ncnc21 | -7* | -7
CCSc1nc(C2CC2)cc(-c2cccs2)c1C#N | i | .
COc1ccc(Cl)cc1NC(=S)NCCc1ccc(S(N)(=O)=O)cc1 | i | .
c1ccc(C2CC(c3ccccc3)C(c3ccccc3)N2)cc1 (centres undefined) | i | .
Cc1ccc(CNC(=O)NC23CC4CC(CC(C4)C2)C3)cc1 | i | 11*
O=C(N/N=C/c1ccc(-c2ccc(Br)cc2)o1)c1ccc2c(c1)OCO2 | i | .
O=C(O)c1ccc(CN2C(=O)c3cccc4c([N+](=O)[O-])ccc(c34)C2=O)cc1 | -8.6* | -8.6
CC(C)C/C=C1\CCc2c([nH]c3ccccc23)C1=O | i | 2.2
SMILES | KCNQ2 inh | KCNQ2 enhance
Cc1ccc(S(=O)(=O)N[C@H](C(=O)OCC(=O)N2N=C(c3ccc(Cl)cc3)CC2c2ccco2)C(C)C)cc1 (some centres undefined) | -6.1* | -6.1
COc1cc(C(=O)NC2CCN(CC(=O)Nc3cccc(C)c3C)CC2)cc(OC)c1OC | i | 0.09
O=C(CCc1ccccc1)c1c(O)cc(O)cc1O | -8.2* | -8.2
CCOc1ccc(Cc2c(Cl)nc(SC)nc2N(C)C)cc1 | -7.2* | -7.2
CC(=O)Nc1ccc(NCc2ccc(C)s2)cc1 | i | 3.8
Cc1ccc(C)c(Cn2c3ccccc3c3cnn(CC(=O)NCc4ccccn4)c(=O)c32)c1 | i | 1.2
Cc1cccc(CN2CCN(C(c3ccccc3)c3ccc(Cl)cc3)CC2)c1 (centres undefined) | -5.9* | -5.9
CCN1CCN(c2c(/C=C3\SC(=S)N(Cc4ccco4)C3=O)c(C)c(C#N)c(=O)n2C)CC1 | -7.7* | -7.7
N#CCC(=O)N/N=C/c1ccc(Sc2nc3ccccc3s2)o1 | i | 0.81
COc1ccc(NC(=O)CSCC(=O)Nc2ccccc2N2CCCC2)cc1 | i | 0.75
O=C(CCCC(=O)OCC(Cl)=C(Cl)Cl)Nc1ccc(F)cc1 | i | 9.2*
CN1CCC(N(C)CC(=O)Nc2cccc(Oc3ccccc3)c2)CC1 | i | 0.12
CCOc1ccc(CNC2CCCCCCC2)cc1OC | i | 1.4
Cc1ccc(Cl)cc1N1CCN(C(=O)C(C)n2ncn3cccc3c2=O)CC1 (centres undefined) | -5.8* | -5.8
CSCCC(=O)NC1CCCN(CCc2ccccc2)C1 (centres undefined) | i | .
COCCCn1c(O)c(/C=C2\N=C(C#N)C(=Nc3ccc(C)cc3)O2)sc1=S | i | .
CS(=O)(=O)N(CC(=O)NC1CCCC1)C1CCCCC1 | i | .
CCOC(=O)C1CCCN(C2=C(NS(=O)(=O)c3ccc(Br)cc3)C(=O)c3ccccc3C2=O)C1 (centres undefined) | -6.7* | -6.7
COc1ccccc1N1CCN(C(=O)c2oc3ccc(F)cc3c2C)CC1 | -6.5* | -6.5
